Experimental data reported in PubChem BioAssay AID1159580 (chemical genetic matrix, 2015).
Values joined by “and” are separate entries in the source; they are usually repeats but may differ in a detail not shown here. Equal entries are not always repeated. About 2,000 (36%) of roughly 5,500 compounds were called active. Roughly 18% stayed inconclusive and do not appear here. This is one part of the list. Unmarked numbers belong to inactive results. No stated cut-off is given here; in the data, active means normalized growth mostly below about 0.91 (no sharp cut-off); inconclusive means no clear call, values can overlap the other calls; inactive means mostly above about 0.92.

Test: chemical genetic growth profiling, strain panel (AID 1159580);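 further: tested at 20 µM; growth read once vehicle control cultures reached saturation at 30 °C; 1 = growth at the plate median or of vehicle wells; lower values mean less growth of the strain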
Settings: S. cerevisiae deletion strains, growth OD

With `CC1=C(/C=C/C(C)=C/C=C/C(C)=C/C(=O)O)C(C)(C)CCC1` the normalized growth (locus YAL013W, strain DEP1, hits give low values) was 0.993 and 1.03, the normalized growth (locus YAL021C, strain ccr4, hits give low values) was 1.01 and the normalized growth (locus YAL026C, strain drs2, hits give low values) was 0.958. It also gave a normalized growth (locus YAL030W, strain snc1, hits give low values) of 0.996, a normalized growth (locus YAL040C, strain CLN3, hits give low values) of 1.03 and a normalized growth (locus YBL061C, strain skt5, hits give low values) of 0.952. The normalized growth (locus YBR009C, strain hhf1, hits give low values) was 0.968, the normalized growth (locus YBR021W, strain FUR4, hits give low values) was 1.04 and the normalized growth (locus YBR023C, strain chs3, hits give low values) was 0.959. It also gave a normalized growth (locus YBR171W, strain sec66, hits give low values) of 1, a normalized growth (locus YBR229C, strain ROT2, hits give low values) of 1.01 and a normalized growth (locus YBR231C, strain swc5, hits give low values) of 0.996. The normalized growth (locus YBR279W, strain paf1, hits give low values) was 0.994, the normalized growth (locus YCL011C, strain gbp2, hits give low values) was 0.976 and the normalized growth (locus YCL016C, strain dcc1, hits give low values) was 0.951. The normalized growth (locus YCL029C, strain bik1, hits give low values) was 1.02, the normalized growth (locus YCL061C, strain MRC1 (second series), hits give low values) was 1.01 and the normalized growth (locus YCL061C, strain MRC1, hits give low values) was 0.969. For the same compound, the normalized growth (locus YCL069W, strain vba3, hits give low values) was 1, the normalized growth (locus YCR088W, strain abp1, hits give low values) was 0.993 and the normalized growth (locus YDL005C, strain med2, hits give low values) was 0.998. For the same compound, the normalized growth (locus YDL035C, strain GPR1, hits give low values) was 0.998, the normalized growth (locus YDL040C, strain nat1, hits give low values) was 1 and the normalized growth (locus YDL074C, strain BRE1, hits give low values) was 0.995. It also gave a normalized growth (locus YDL101C, strain DUN1, hits give low values) of 1.01, a normalized growth (locus YDL134C, strain PPH21, hits give low values) of 1.01 and a normalized growth (locus YDL185W, strain tfp1, hits give low values) of 1.03. For the same compound, the normalized growth (locus YDL192W, strain arf1, hits give low values) was 1.03, the normalized growth (locus YDR001C, strain nth1, hits give low values) was 1 and the normalized growth (locus YDR069C, strain doa4, hits give low values) was 0.979. The normalized growth (locus YDR101C, strain arx1, hits give low values) was 1.03, the normalized growth (locus YDR137W, strain rgp1, hits give low values) was 0.824 (active) and the normalized growth (locus YDR150W, strain NUM1, hits give low values) was 1.02 and 1.01. The normalized growth (locus YDR159W, strain sac3, hits give low values) was 0.928, the normalized growth (locus YDR162C, strain NBP2, hits give low values) was 1.01 and the normalized growth (locus YDR195W, strain ref2) was 1.03. For the same compound, the normalized growth (locus YDR297W, strain sur2, hits give low values) was 0.991, the normalized growth (locus YDR318W, strain mcm21, hits give low values) was 1.01 and the normalized growth (locus YDR334W, strain swr1, hits give low values) was 1.02. It also gave a normalized growth (locus YDR335W, strain msn5, hits give low values) of 0.962, a normalized growth (locus YDR363W, strain ESC2, hits give low values) of 0.994 and a normalized growth (locus YDR388W, hits give low values) of 1.03. For the same compound, the normalized growth (locus YDR392W, strain spt3, hits give low values) was 0.513 (active), the normalized growth (locus YDR502C, strain sam2, hits give low values) was 1.03 and the normalized growth (locus YEL003W, strain gim4, hits give low values) was 1.01. For the same compound, the normalized growth (locus YEL037C, strain rad23, hits give low values) was 1, the normalized growth (locus YEL061C, strain CIN8 (second series), hits give low values) was 1.01 and the normalized growth (locus YEL061C, strain CIN8, hits give low values) was 1.01. The normalized growth (locus YER002W, strain NOP16, hits give low values) was 1.03, the normalized growth (locus YER015W, strain faa2, hits give low values) was 0.995 and the normalized growth (locus YER016W, strain bim1, hits give low values) was 0.954. It also gave a normalized growth (locus YER110C, hits give low values) of 1.04, a normalized growth (locus YER111C, strain swi4, hits give low values) of 1 and a normalized growth (locus YER155C, strain BEM2 (second series), hits give low values) of 0.953. For the same compound, the normalized growth (locus YER155C, strain BEM2, hits give low values) was 1.01, the normalized growth (locus YER167W, strain BCK2, hits give low values) was 1.01 and the normalized growth (locus YFR010W, strain ubp6, hits give low values) was 0.99. It also gave a normalized growth (locus YGL078C, strain dbp3, hits give low values) of 1.03, a normalized growth (locus YGL086W, strain mad1, hits give low values) of 1.02 and a normalized growth (locus YGL167C, strain pmr1, hits give low values) of 1.02. It also gave a normalized growth (locus YGL173C, strain kem1, hits give low values) of 0.97, a normalized growth (locus YGL227W, strain vid30, hits give low values) of 1.03 and a normalized growth (locus YGL240W, strain doc1, hits give low values) of 0.992. The normalized growth (locus YGL248W, strain PDE1, hits give low values) was 1.01, the normalized growth (locus YGL253W, strain hxk2, hits give low values) was 0.99 and the normalized growth (locus YGR078C, strain PAC10, hits give low values) was 0.996. For the same compound, the normalized growth (locus YGR135W, strain pre9, hits give low values) was 1.01, the normalized growth (locus YGR229C, strain SMI1, hits give low values) was 0.996 and 0.979 and the normalized growth (locus YGR252W, strain gcn5, hits give low values) was 1.08. For the same compound, the normalized growth (locus YHR013C, strain ard1, hits give low values) was 0.942, the normalized growth (locus YHR027C, strain rpn1, hits give low values) was 0.975 and the normalized growth (locus YHR030C, strain SLT2, hits give low values) was 1.01 and 0.982. The normalized growth (locus YHR079C, strain IRE1 (second series), hits give low values) was 1.01, the normalized growth (locus YHR079C, strain IRE1, hits give low values) was 1.01 and the normalized growth (locus YHR094C, strain hxt1, hits give low values) was 1.03. It also gave a normalized growth (locus YHR129C, strain ARP1, hits give low values) of 1.01, a normalized growth (locus YHR142W, strain chs7, hits give low values) of 0.957 and a normalized growth (locus YHR200W, strain rpn10, hits give low values) of 1.04. For the same compound, the normalized growth (locus YIL066C, strain RNR3, hits give low values) was 1, the normalized growth (locus YIL073C, strain SPO22, hits give low values) was 1.04 and the normalized growth (locus YIL125W, strain kgd1, hits give low values) was 1.03. For the same compound, the normalized growth (locus YIR030C, strain dcg1, hits give low values) was 1.03, the normalized growth (locus YJL092W, strain hpr5, hits give low values) was 0.988 and the normalized growth (locus YJL095W, strain BCK1 (second series), hits give low values) was 0.987. For the same compound, the normalized growth (locus YJL095W, strain BCK1, hits give low values) was 0.999 and 0.96, the normalized growth (locus YJL115W, strain asf1, hits give low values) was 1 and the normalized growth (locus YJL129C, strain trk1, hits give low values) was 0.963. It also gave a normalized growth (locus YJL134W, strain LCB3, hits give low values) of 1.01, a normalized growth (locus YJL154C, strain vps35, hits give low values) of 1.02 and a normalized growth (locus YJL164C, strain tpk1, hits give low values) of 0.971. The normalized growth (locus YJL166W, strain qcr8, hits give low values) was 0.987, the normalized growth (locus YJL168C, strain set2, hits give low values) was 1.04 and the normalized growth (locus YJL187C, strain SWE1 (second series), hits give low values) was 1.01. The normalized growth (locus YJL187C, strain SWE1, hits give low values) was 0.989, the normalized growth (locus YJR043C, strain POL32, hits give low values) was 1.01 and the normalized growth (locus YJR066W, strain TOR1, hits give low values) was 0.926.
